According to ChEMBL document CHEMBL3988442, “University of Dundee, Small-Polar-MMV Screening Library” (2021):
The whole screen tested about 48,000 compounds, of which about 13,000 (27%) showed an effect of 50% or more. This is one part of the list.

What follows are molecules tested on Wolbachia pipientis (assay: Anti-Wolbachia Cell-Based Screen). Conditions: 5 µM.
Type: functional
Parameters: scale not given: in the data most compounds retested in dose-response had high values

Structure (SMILES) | Percent Effect [%]
CC1=N[C@@]2(CC[C@@H]3CN(CC4CC4)C[C@@H]32)C(=O)N1CC(C)C.O=C(O)C(F)(F)F | -11.12
O=c1c2cccc(Cl)c2ncn1C1CCNC1 (stereo unspecified) | 5.785
O=C(NCCC1CN(Cc2c[nH]cn2)CCO1)c1ccccc1O (stereo unspecified) | -1.985
O=C(CCc1ccc(C(F)(F)F)cc1)N1CCCS1(=O)=O | -13.79
CC(C)c1cc(C(=O)NCC2CCCN(C(C)C)C2)n(C)n1.Cl (stereo unspecified) | 153.6
O=C(O)C(F)(F)F.O=C(c1cnoc1)N1CCC[C@]2(C[C@H](Oc3ncccc3F)CO2)C1 | -8.736
CC(=O)N1CCN([C@@H]2CC[C@@H](NC(=O)c3ccc(C)nc3)[C@H]2O)CC1 | 126.1
O=C(CC1CC1)N1CCC(O)(CN2CCN(c3ccccc3)CC2)C1 (stereo unspecified) | 113.7
CCc1[nH]c2c(CNC(=O)C3CCS(=O)(=O)CC3)cc(C)cc2c1C | -6.161
Cc1ccc2c(c1)CCC21CCN(CCO)CC1 | 9.958
Cc1cnc(N2CCC(OCCN3CCCCC3)C2)nc1C (stereo unspecified) | 11.15
O=C(NCc1ccccc1)N1CCC2(CC(=O)N(c3ccccc3)C2)C1 (stereo unspecified) | 115.5
CNC(C(=O)OC)c1cc(F)ccc1F.Cl (stereo unspecified) | 100.3
NC(=O)C1CCN(C(=O)c2cc(S(=O)(=O)N3CCCC3)cs2)CC1 | 4.91
Cc1noc([C@@]23CCO[C@@H]2CCN(S(=O)(=O)c2cccnc2)C3)n1 | 103
CC(=O)N1N=C(c2cccs2)OC1C(=O)Nc1ccccc1 (stereo unspecified) | 103.8
Cc1ccc(-c2cc(C(=O)N3CCCC3c3cccnc3)[nH]n2)o1 (stereo unspecified) | -6.11
Cn1ccc(NC(=O)CN2C[C@H]3CC[C@@H]2CN(Cc2ccccn2)C3)n1 | -23.26
COc1cccc(CC(C)NC(=O)c2ccc(CNC(C)=O)cc2)c1 (stereo unspecified) | -2.536
CC(NCC1=Cc2cc(Cl)ccc2OC1)c1nnc2n1CCCC2 (stereo unspecified) | 8.386
N#Cc1ccccc1N1CCC(Nc2nccnc2C#N)CC1 | -4.6
N#CCCN(CCC#N)C(=O)c1cccc(N2CCNC2=O)c1 | -11.85
Cc1ccc(C(NC(=O)CN2CCc3cncnc3C2)C2CC2)cc1 (stereo unspecified) | 0.6852
Cc1ccccc1C1CCCN1C(=O)CN1CC2(CCNCC2)OC1=O (stereo unspecified) | -3.464

Structure (SMILES) | Percent Effect [%]
Cc1cc(N(C)C)nc(C2(C)CCNCC2)n1 | 87.74
CSCc1nc(CCNC(=O)c2cnn(C(C)C)c2)cs1 | -0.3441
CNc1cc(C2CCCN2C(=O)c2ccc3oc(=O)n(C)c3c2)ccn1 (stereo unspecified) | -0.2257
COc1ccc(CN(Cc2ccccn2)Cc2cncn2C)cc1.O=C(O)CC(O)(CC(=O)O)C(=O)O | 130.6
CCc1cnc(N)nc1NCCCn1cc(Cl)cn1 | 12.08
Cc1cnn(CC(=O)Nc2cc(-n3nnnc3C3CC3)ccc2F)c1 | -3.572
CCc1nc(Cn2c(=O)n(C)c3ccccc32)no1 | -3.957
CC(c1ccon1)N(C)C(=O)C1CCN(C(=O)C2CCC2)CC1 (stereo unspecified) | -1.254
c1ccc(-c2nnc3sc(CCN4CCCC4)nn23)cc1 | 117
COCCNc1nc(-c2ccc(S(=O)(=O)N3CCCCC3)cc2)cs1 | 16.68
Cc1cc(C(=O)N2CCCC2)ccc1NCCOCC(F)(F)F | -22.68
CN(C)C(=O)COC1COC2(CCN(CC3CC3)CC2)C1.O=C(O)C(F)(F)F (stereo unspecified) | -29.66
O=C(O)C(F)(F)F.O=C(O)C(F)(F)F.c1ccc(O[C@H]2CO[C@@]3(CCN(Cc4ccc5c(c4)OCO5)C3)C2)nc1 | 2.667
CC(C)Cn1ncc2cc(C(=O)N(C)Cc3cccc(O)c3)cnc21 | -1.61
CCC(=O)N1CCN(C(=O)c2ccc(COC)o2)[C@H]2CS(=O)(=O)C[C@H]21 | 2.835
COCCN1CCC1c1cc(N)nc(C)n1 (stereo unspecified) | 66.06
F[C@@H]1CN(CC2CC2)C[C@@H]1OCc1nc2ccc(C(F)(F)F)cc2[nH]1 | -10.92
O=C1CC(N(C(=O)COc2ccc(F)cc2F)C2CC2)C(=O)N1 (stereo unspecified) | 87.23
Cn1cc(CN2CCC(F)(F)C3(CCN(c4cnccn4)C3)C2)cn1.O=C(O)C(F)(F)F.O=C(O)C(F)(F)F (stereo unspecified) | -4.979
Cc1nn(C)c2nc(N3CCC(C(O)c4ccccn4)CC3)sc12 (stereo unspecified) | -0.6588
CN(C)CC1CN(Cc2cccc(C(=O)N(C)C)c2)CCO1 (stereo unspecified) | 13.75
CCC(=O)N1CCC(c2nc(N3CCCCC3)ncc2S(C)(=O)=O)CC1 | 129
N#Cc1ccc(NCc2cccc(OCC3CCCO3)c2)nc1 (stereo unspecified) | 63.12
Cc1cc(C(=O)N2CCC3(CC2)C(=O)NCCN3CC(C)C)c(C)o1 | 4.806

Structure (SMILES) | Percent Effect [%]
Cc1cccc(N2CCN(S(=O)(=O)CCN)CC2)c1 | -3.019
Nc1nccnc1C(=O)N1CCN(CCOc2ccccc2)CC1 | -15.87
CC(NCc1ccccc1Br)c1ccc2[nH]c(=O)[nH]c2c1 (stereo unspecified) | -2.776
CN1CCC/C1=N\S(=O)(=O)c1ccc(NC(=O)c2ccsc2)cc1 | 106.5
O=C(c1cccc(Cl)c1)N1CCCC(Nc2ccc(F)cc2)C1 (stereo unspecified) | -14.25
CNC(=O)CN(C)c1nc(-c2ccncc2)nc2c1CCN(C(C)=O)C2 | -5.976
CCCN(Cc1ccccn1)Cc1ccccc1OC | 8.723
Cc1ccc(CNc2cnn(CC(F)F)c2)cc1C | -20.79
CC(NC1(CNC(=O)NC2CC2)CCOCC1)c1ccccc1 (stereo unspecified) | 5.387
Cl.Cl.O=C([C@@H]1CSCN1)N1CC2(CCNCC2)c2cc(Cl)ccc21 | 111
CCCc1n[nH]c(C2CN(CCNS(=O)(=O)CC)CCO2)n1 (stereo unspecified) | 14.03
COc1cc(CCC(C)O)c(OC)c2c1OCO2 (stereo unspecified) | 17.45
Fc1ccc(CN2CCCC(c3nnc(-c4cnccn4)o3)C2)cc1F (stereo unspecified) | -0.1636
Cc1cc(C(=O)NC2CCN(CC(N)=O)CC2)nn1C(C)(C)C | 133.1
CC1c2ncc(COc3cccnc3)n2CCN1C(=O)Cc1ccco1.O=C(O)C(F)(F)F (stereo unspecified) | 6.97
CC(C)c1nccn1-c1cccc(C2CCN(C)CC2)n1 | 4.105
Cc1nc(C(C)C)sc1CNC(=O)CCCN1CCCCC1 | -2.668
CN1CCc2onc(CNc3ncccn3)c2C1.O=C(O)C(F)(F)F.O=C(O)C(F)(F)F | -12.85
Cc1cc(NCCCNc2cccnc2)n2nc(C)c(C)c2n1 | 88.33
C[C@@H]1CN(C(=O)CCc2nncn2C)CC[C@@]1(O)C1CCC1 | -5.246
Cc1ccc(CNCc2c(C)nn(C)c2N(C)C)cn1 | -12.73
COCCOc1ncccc1C(=O)N(C)c1ccc(OC)c(OC)c1 | -8.68
CCOC(=O)CNC(=O)N1CCC(OC)c2ccccc2N(C)C(=O)C1 (stereo unspecified) | 109.7
O=C(c1ccc(Cl)cc1)N1CCCn2nnc(Cn3cccn3)c2C1 | 10.27

Structure (SMILES) | Percent Effect [%]
COC(=O)N1CCN(C(=O)c2ccc(C)c(N3CCNC3=O)c2)CC1 | -15.45
O=C1CN(C(=O)c2cc(Cl)ccc2F)c2ccncc2N1 | -25.93
Cc1ccoc1C(=O)N1CC[C@H]2[C@H](C[C@@H](CN3CCCC3)N2C)C1.O=C(O)C(F)(F)F.O=C(O)C(F)(F)F | 96.15
Cc1cc(C(=O)NC2CCN(C(=O)Nc3cccnc3)CC2)c(C)o1 | 20.93
CC(C)n1cc(CN2CCCN(C(=O)c3cc(Cl)c[nH]3)CC2)cn1 | 1.101
CCC(CNC(=O)c1cc(OC)ccc1Br)N1CCc2ccccc2C1 (stereo unspecified) | -23.56
CN(C)C(=O)CN1C[C@@H]2CC[C@H](C1)N(Cc1ccc(Cl)cc1Cl)C2 | -35.05
CN1CCC(C(=O)N2CCCN(c3cccnn3)CC2)C1 (stereo unspecified) | -4.749
CCS(=O)(=O)CC(=O)Nc1cc(-c2cccc(F)c2F)n[nH]1 | 100.6
O=C(c1cccnc1)N1CCC(Oc2cccc(C(F)(F)F)c2)CC1 | 6.335
CCOC1CCN(C(=O)NCCN(C)C(=O)OC(C)(C)C)CC1 | 7.411
C[S+]([O-])c1nncn1CC(=O)c1cccc(C(F)(F)F)c1 (stereo unspecified) | -15.18
CCCS(=O)(=O)N1Cc2nccn2CC(Cn2cncn2)C1 (stereo unspecified) | 104.9
O=C(N[C@@H]1C[C@H]2CC[C@@H]1C2)C1(Oc2ccc(Cl)cc2)CCNCC1 | 5.083
COc1cc(-c2nc3c([nH]2)CCCNC3=O)ccc1O | 101.7
O=C(Cc1ccsc1)N1C[C@@H]2C[C@@H](c3nnc(C4CC4)o3)O[C@@H]2C1 | 1.752
Nc1nc(N2CCCCCC2)ncc1C(=O)NCc1ccc(F)c(Cl)c1 | 114.6
O=c1[nH]c(-c2ccncc2)ncc1-c1ccnc(NC2CCCCC2)n1 | 85.21
COCCC(=O)N1CCCC1c1csc(Nc2ccccn2)n1 (stereo unspecified) | 105.2
COc1cccc(C(O)CN2CCN(C(=O)CCC(C)C)CC2)c1 (stereo unspecified) | -9.64
CCCS(=O)(=O)N1CCOC2(CCCN(c3ccc(C)nn3)C2)C1 (stereo unspecified) | 6.152
COc1cccc2c1OCC(C(=O)NCc1c(C)noc1C)C2 (stereo unspecified) | -13.16
CC(=O)c1ccc(N2CCCC(CO)(Cc3ccccc3C)C2)nc1 (stereo unspecified) | -1.793
CNc1cc(CNC(=O)c2ccccc2)nc(-c2ccncc2)n1 | -7.143
